Results on 28 compounds are retold here after PubChem BioAssay (NCATS).

Assay [1] in a line: qHTS assay for small molecule agonists of the antioxidant response element (ARE) signaling pathway (AID 651741; active means well fitted activation curve with a large enough effect in the signal ratio; the % refers to the signal ratio; further: potency means the concentration at half of the fitted maximal effect; on activation: % of control where 0% means no effect). The note with it: HepG2 ARE-bla reporter, beta-lactamase FRET ratio, 16 h; series mostly up to 96 µM. The method, boiled down: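 Quantitative HTS in HepG2 cells stably expressing an ARE-beta-lactamase reporter; 16 h compound exposure at 37 C, followed by 2 h room-temperature incubation with LiveBLAzer B/G FRET substrate and fluorescence measurement.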

Assay [2] can be described thus: qHTS assay for small molecule activators of the p53 signaling pathway (AID 651743; active means well fitted activation curve with a large enough effect in the signal ratio, not every such curve was filed as active; the % refers to the signal ratio; further: % of control where 0% means no effect). The note with it: HCT-116 p53RE-bla, beta-lactamase FRET ratio, 16 h; stronger effect = higher value. In a few lines: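 Read-out is fluorescence intensity from the LiveBLAzer B/G FRET substrate, added for 2 hours at room temperature after HCT-116 p53RE-bla cells had been incubated with compounds for 16 hours at 37 C.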
A general note: In qHTS, concentration-response curves come from the screen itself.

Assay [3] in a line: qHTS assay for environmental chemicals that activate the Aryl hydrocarbon Receptor (AhR) signaling pathway (AID 651777). Further: % of control where 0% means no effect; nearly all actives have a fitted effect of over 15% in size. The note with it: 1A2-DRE human hepatoma cells, luciferase, 24 h; stronger effect = higher value. In a few lines:
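Stable CYP1A2 promoter/DRE-luciferase human hepatoma line treated 24 hr; One-Glo luminescence, 30 min RT.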

Assay [4] has as its target Peroxisome proliferator-activated receptor alpha (Homo sapiens) (UniProt Q07869). Description: qHTS assay for small molecule agonists of the peroxisome proliferator-activated receptor alpha (PPARalpha) signaling pathway (AID 651778). Further: % of control where 0% means no effect. The note with it: PathHunter PPARalpha complementation, chemiluminescence, 6 h; stronger effect = higher value. In a few lines: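 Chemiluminescence from complemented enzyme reported PPARalpha activation in cells after 6 hr of compound treatment at 37 C. The detection reagent was incubated for 60 min at room temperature, and compounds were scored as agonists.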

Assay [5] is described as follows: S16 Schwann cell PMP22 intronic element beta-lactamase assay (AID 624044; calls by dose curve;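 further: 0% = DMSO and -100% = potassium clavulanate positive control; nearly all actives have a fitted effect of over 15% in size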). The note with it: S16 rat Schwann cells, PMP22 element beta-lactamase FRET, 24 h; series mostly up to 38.3 µM. The method, boiled down:
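Rat S16 Schwann cells with beta-Lac driven by a PMP22 intronic element, compound-treated 24 h at 37 °C. LiveBLAzer FRET B/G read: 460 nm normalized to potassium clavulanate vs DMSO; 535 nm FRET as viability; concentration-effect curves classified.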

Assay [6] is described as follows: qHTS assay for small molecule activators of the nuclear factor-kappa B (NF-kB) signaling pathway (AID 651749; active means well fitted activation curve with a large enough effect in the signal ratio; the % refers to the signal ratio; further: % of control where 0% means no effect). The note with it: NF-kB-bla ME-180 cells, beta-lactamase FRET ratio, 16 h; stronger effect = higher value. The method, boiled down: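 Readout: beta-lactamase reporter driven by an NF-kB response element, detected fluorescently as loss of FRET. Cells were the ME-180 line, treated 16 hr at 37C with pin-transferred compound.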

Assay [7] has as its target Tumor necrosis factor (Homo sapiens) (UniProt P01375). Description: qHTS assay to identify small molecules that stimulate Tumor Necrosis Factor-alpha (TNF-alpha) secretion (AID 651757; active means well fitted curve in the direction sought with a large enough effect in the signal ratio; the % refers to the signal ratio; further: 0% is about no effect). As to conditions: Human cells, HTRF 665/615 ratio; series mostly up to 92.2 µM. In a few lines:
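Read-out is HTRF, a TR-FRET sandwich of cryptate- and XL665-labeled anti-TNF-alpha antibodies detecting cytokine secreted by THP-1 cells. Cells had been incubated with test compounds at 37 C for 17 hrs beforehand.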

Assay [8] is described as follows: qHTS assay for small molecule disruptors of the mitochondrial membrane potential - 1 hr assay (AID 651754; calls by dose curve; further: nearly all actives have a fitted effect of over 35% in size; further: potency means the concentration at half of the fitted maximal effect). As to conditions: series mostly up to 92.2 µM. The method, boiled down: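 HepG2, 2,000 cells/well, overnight attachment; cpd or DMSO 1 hr, 37C/5% CO2; Mito-MPS dye 30 min, 37C; fluorescence monomer (490/535) and aggregate (540/590).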
Assay [9] can be described thus: qHTS assay for small molecule disruptors of the mitochondrial membrane potential - 5 hr assay (AID 651755; calls by dose curve; further: nearly all actives have a fitted effect of over 40% in size; further: potency means the concentration at half of the fitted maximal effect). The note with it: JC-1-type ratio dye; series mostly up to 92.2 µM. In a few lines:
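HepG2, 2,000 cells/well, overnight attach; cpd or DMSO 5 hr, 37C/5% CO2; Mito-MPS 30 min 37C; fluor 490/535 + 540/590 nm.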

Assay [10] can be described thus: qHTS assay to identify small molecules that stimulate interleukin-8 (IL-8) secretion (AID 651758; active means well fitted activation curve with a large enough effect in the signal ratio; the % refers to the signal ratio; further: 0% is about no effect). The note with it: HTRF ratio (665/615); series mostly up to 92.2 µM. In a few lines: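 Secreted IL-8 measured by TR-FRET sandwich (cryptate and XL665 antibodies) from THP-1 cells exposed to compound overnight (16 hrs, 37 C).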

SMILES strings stand for the structures. Values joined by “and” are separate entries in the source; they are usually repeats but may differ in a detail not shown here. Equal entries are not always repeated. A number with no mark means an inactive call. Records with an inconclusive call do not appear. Active and inactive are the calls of the source. Unless noted, the call rests on the fitted dose curve; in most records, active means well fitted activation curve with a large enough effect; inconclusive means small, poorly fitted or top-dose-only effect; inactive means flat fitted curve, though single readings scatter.

Chain of Peroxisome proliferator-activated receptor alpha (Homo sapiens) (Q07869 whole entry, looked up): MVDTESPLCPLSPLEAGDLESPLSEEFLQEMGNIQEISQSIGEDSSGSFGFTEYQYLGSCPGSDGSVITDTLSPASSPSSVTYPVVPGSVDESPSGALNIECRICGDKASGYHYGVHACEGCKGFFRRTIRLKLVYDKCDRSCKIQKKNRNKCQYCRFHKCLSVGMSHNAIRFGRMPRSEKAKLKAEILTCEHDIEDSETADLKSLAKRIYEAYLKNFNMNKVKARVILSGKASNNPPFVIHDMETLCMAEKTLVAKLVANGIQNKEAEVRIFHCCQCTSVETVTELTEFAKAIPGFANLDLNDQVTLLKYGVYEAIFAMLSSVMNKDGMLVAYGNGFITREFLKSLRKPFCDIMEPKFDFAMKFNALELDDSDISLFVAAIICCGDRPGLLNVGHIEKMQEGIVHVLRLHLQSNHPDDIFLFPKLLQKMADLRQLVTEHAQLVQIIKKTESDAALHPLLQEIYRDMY
Chain of Tumor necrosis factor (Homo sapiens) (P01375 whole entry, looked up): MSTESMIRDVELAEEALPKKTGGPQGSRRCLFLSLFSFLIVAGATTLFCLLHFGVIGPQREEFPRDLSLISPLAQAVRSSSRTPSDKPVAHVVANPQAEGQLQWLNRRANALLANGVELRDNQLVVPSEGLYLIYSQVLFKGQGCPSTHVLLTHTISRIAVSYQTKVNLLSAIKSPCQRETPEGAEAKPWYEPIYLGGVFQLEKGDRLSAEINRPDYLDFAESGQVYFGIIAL

Take `CC[N+](CC)(CC(=O)Nc1c(C)cccc1C)Cc1ccccc1`: the Potency entry in assay [1] is “inactive”. In addition, the activation in assay [2] is -6.37%; in assay [3], 0.016%. Moreover, the max response in assay [4] is 1.81%.
For the compound `CCN(CC)CC1CCCCN1CC(=O)N1c2ccccc2C(=O)Nc2cccnc21` (stereo unspecified), the result in [5] was inactive.
With `O=C(CCBr)N1CCN(C(=O)CCBr)CC1`, the outcome in assay [5] was inactive.
`CCCCCCCCCCCCCCCCCCO`: the activation is -2.92% in assay [2] and 0.518% in assay [3]. Besides, the max response in assay [4] is -0.423%.
`COc1ccc(O)cc1`: in assay [1], the Potency entry was “inactive”. In addition, the results for the activation in assay [2], in assay [6] and in assay [3] were 1.27%, 0.533% and 0.2%, respectively. In addition, the outcome in [7] was inactive. Moreover, in assay [4], the max response is -1.68%.
For `COc1ccccc1Oc1c(NS(=O)(=O)c2ccc(C(C)(C)C)cc2)nc(-c2ncccn2)nc1OCCO`, the result in assay [5] was inactive.
For the compound `CCCCCC(N)=O`, the Potency entry in [1] was “inactive”. Besides, the activation is 0.75% in assay [2], 0.129% in assay [6] and -0.0681% in [3]. The result in assay [7] was inactive. Moreover, the max response in [4] was -2.19%.
`CC(=O)Nc1ccc(C(=O)O)cc1`: the activation is -0.0847% in assay [2], -1.2% in assay [6] and 0.454% in assay [3]. In addition, the result in assay [7] was inactive. For the same compound, in [4], the max response is -0.167%.
In the case of `NC(=O)c1ccc([N+](=O)[O-])cc1Cl`, the result in [5] was inactive.
Consider `CCCCOC(=O)c1ccc(N)cc1`, for which the call in assay [5], in [7] and in assay [10] was inactive. Further, the activation in assay [2] is -1.05%; in [6], -0.245%; in [3] it was 13%. Further, the Potency entry in assay [8] and in assay [9] was “inactive” each time. Besides, the max response in [4] is -1.13%.
For the compound `CC(=O)NS(=O)(=O)c1ccc(N)cc1`, the call in assay [5] and in [7] was inactive. The activation is -3.02% in assay [2], -0.656% in assay [6] and -0.967% in [3]. In addition, the Potency entry in [8] and in assay [9] was “inactive” each time. Moreover, the max response in [4] is -6.08%.
Take `Cc1cccc(Nc2ccccc2C(=O)O)c1C`: in assay [1], the Potency is 61.1 µM (active). In addition, the activation in assay [3] was 2.22%.
For `Cc1ccc(C(C)C)c(O)c1`, the Potency result in assay [1] is “inactive”. The activation in [2] was -1.75%; in [6] it was -1.79%; in assay [3], 0.149%. For the same compound, the max response in assay [4] was -0.976%.
As to `CC(=O)Nc1ccc(OCCOCCOc2ccc(NC(C)=O)cc2)cc1`, the compound was called inactive in assay [5].
As for `O=C1c2cccc(O)c2C(=O)c2c(O)cccc21`, the compound was called inactive in [5] and in assay [7]. Besides, the Potency in assay [1] was 29.8 µM (active); in assay [8], 4.73 µM (active); in [9], 7.5 µM (active). Also, the values for the activation in assay [2], in assay [6] and in assay [3] were 3.77%, -0.734% and 5.57%, respectively. The max response in assay [4] is -5.75%.
Turning to `O=C(c1ccccc1)C(O)c1ccccc1` (stereo unspecified), the Potency entry in assay [1] is “inactive”. Besides, the activation in assay [6] was -2.35% and -0.255%; in assay [3] it was -1.25% and 2.53%. The outcome in assay [7] was inactive. Also, the max response in assay [4] was -1.85% and -1.14%.
As for `CCCC(O)C(CC)CO` (stereo unspecified), the Potency result in assay [1] is “inactive”. Further, the activation in assay [2] is 1.06%; in [6] it was 0.969%; in assay [3] it was 0.804%. For the same compound, the result in assay [7] and in assay [10] was inactive. For the same compound, in [4], the max response was -4.25%.
Turning to `CCCCCCCCCCCCCCCCN`, the outcome in [5] was inactive.
On the same count and under the same terms, as for `N[C@@H](Cc1ccc(O)cc1)C(=O)O`, the entry is “inactive”; as for `COc1ccc(NS(=O)(=O)c2ccc(N)cc2)nn1`, “inactive”.
`Cc1cc(O)cc(C)c1Cl`: the compound was classed as inactive in [5]. In addition, the Potency in assay [1] was 10.9 µM (active). Further, in assay [6], the activation was -0.418%. For the same compound, the max response in assay [4] was -0.107%.
For `CCCCCCCC(=O)OCC(COC(=O)CCCCCCC)OC(=O)CCCCCCC`, the activation is -2.91% in assay [2] and -1.98% in assay [3]. In addition, the outcome in assay [7] was inactive. Moreover, the max response in assay [4] was 4.51%.
Take `O=C(O)CCCCC1CCSS1` (stereo unspecified): in [1], the Potency was 48.6 µM (active) and 37.6 µM (active). Further, the activation in [2] was -5.57% and 16.2%; in assay [6], -0.268% and -2.59%; in assay [3], 1.47% and -0.721%. For the same compound, the outcome in [7] and in assay [10] was inactive. For the same compound, in [4], the max response is -5.44% and -4.99%.
For the compound `FC(F)(F)C(Cl)Br` (stereo unspecified), the figures for the activation in assay [2] and in [3] were -1.4% and 0.539%, respectively. The outcome in [7] and in [10] was inactive. Further, the max response in assay [4] is -5.56%.
As to `OC[C@@H](O)[C@@H](O)[C@H](O)[C@H](O)CO`, the values for the activation in assay [2], in assay [6] and in assay [3] were -0.611%, -2.19% and -0.115%, respectively. Moreover, in assay [4], the max response is -1.72%.
As for `Cc1cc(C)nc(NS(=O)(=O)c2ccc(N)cc2)n1`, the Potency entry in [1] was “inactive”. In addition, the activation was -3.59% and 3.14% in assay [2]; -1.73% and 0.131% in [3]. In addition, the outcome in assay [7] was inactive. The max response in assay [4] is -5.72% and -2.38%.
As for `O=C(OOC(=O)c1ccccc1)c1ccccc1`, in assay [1], the Potency entry is “inactive”. Also, the activation was -0.427% in assay [2] and 2.82% in assay [3]. Also, the max response in assay [4] was -3.46%.
In the case of `Cc1cc(=O)[nH]c(=S)[nH]1`, the values for the activation in assay [2], in [6] and in assay [3] were -1.35%, -0.135% and -0.745%, respectively. For the same compound, the outcome in assay [7] and in assay [10] was inactive. Moreover, in assay [4], the max response is -5.54%.
